{"source": "PubChem BioAssay (Tox21)", "note": "Where “and” joins values, the source holds several entries; their conditions need not be identical. Identical values can stand only once. Records with an inconclusive call do not appear. A call without a number means that no potency is given here. Values without a mark were called inactive. Calls of active or inactive are those of the source. Calls follow the shape of the full dose curve. Potency is read from the fitted curve at half-maximal effect."}
{"experiment": "qHTS assay to identify small molecule agonists of the hypoxia (HIF-1) signaling pathway - cell viability counter screen (AID 1224844); also: nearly all actives have a fitted effect of over 50% in size", "conditions": "HRE-bla ME-180 viability, CellTiter-Glo luminescence, 17 h; series mostly up to 76.8 µM", "description": "National Center for Advancing Translational Sciences [NCATS]\nNIH Chemical Genomics Center [NCGC]\nU.S. Environmental Protection Agency [EPA]\nNational Institutes of Environmental Health Sciences [NIEHS]\nNational Toxicology Program [NTP]\nU.S. Food and Drug Administration [FDA]\nHypoxia-inducible factor-1 (HIF-1) is the major hypoxia-regulated transcription factor that controls cellular responses to low oxygen concentration. HIF-1 is composed of two subunits: hypoxia responsive HIF-1-alpha and constitutively expressed HIF-1-beta, which is also known as aryl hydrocarbon receptor nuclear translocator. During hypoxic conditions, HIF-1-alpha heterodimerizes with HIF-1-beta and translocates into the nucleus where the HIF-1 complex binds to the hypoxia-response element (HRE) and activates expression of target genes such as VEGF (vascular endothelial growth factor). The HIF-1 pathway is essential to normal growth and development, and is involved in the pathophysiology of cancer, inflammation, and ischemia.\nUsing a beta-lactamase reporter-gene under control of the hypoxia response element, a cell-based assay [CellSensor(TM) HRE-bla ME-180 from Life Technologies, Carlsbad, CA] was used to measure hypoxia-induced signaling. Tox21 10K library compounds were measured for their ability to induce the reporter gene activity. The cytotoxicity of the Tox21 compound library against HRE-bla ME-180 cell line was tested in parallel by measuring cell viability using CellTiter-Glo assay (Promega, Madison, WI) in the same assay wells.\nTox21 Assay Protocol Summary:\nHRE-bla ME-180 cells were dispensed at 2,000 cells per well in 6 uL of assay medium containing 0.5% dialyzed FBS into black wall/clear-bottom 1536-well plates using a Multidrop Combi (Thermo Scientific, Waltham, MA) dispenser. After the assay plates were incubated at 37C and 5% CO2 for 5 hrs, 23 nL of compounds dissolved in DMSO, positive controls or DMSO only was transferred to each well of the assay plate using a Pintool station (Kalypsys, San Diego, CA). The assay plates were incubated at 37C and 5% CO2 for 17 hrs. One uL of LiveBLAzerTM B/G FRET substrate (CCF4-AM) (Life Technologies) was added to each well using a Flying Reagent Dispenser (FRD, Aurora Discovery, San Diego, CA). After 2 hr incubation at room temperature, fluorescence intensity (405 nm excitation, 460 nm and 530 nm emissions) was measured using an Envision plate reader (PerkinElmer, Shelton, CT). For cytotoxicity, 4 ul/well of CellTiter-Glo reagent was added into the assay plates using an FRD. After 30 min incubation at room temperature, the luminescence intensity was measured using a ViewLux plate reader (PerkinElmer)."}
{"compound": "CC1=C(/C=C/C(C)=C/C=C/C(C)=C\\C=O)C(C)(C)CCC1", "Potency": "inactive"}
{"compound": "CCN=C1C=CC(=C(c2ccc(N(CC)CC)cc2)c2ccc(N(CC)CC)cc2)c2ccccc21", "Potency": "21.7 µM (active)"}
{"compound": "CO[Si](CCCNCCNCCN)(OC)OC", "Potency": "inactive"}
{"compound": "CCO[Si](CCCSSSSCCC[Si](OCC)(OCC)OCC)(OCC)OCC", "Potency": "19.5 µM (active)"}
{"compound": "O=C(O)Cc1ccc(OCCNC[C@H](O)c2ccccc2)cc1", "Potency": "inactive"}
{"compound": "CC(C)(c1cc(Br)c(O)c(Br)c1)c1cc(Br)c(O)c(Br)c1", "Potency": "54.8 µM (active) and 48.9 µM (active)"}
{"compound": "CCN(CC)CCCN(c1ccccc1)C1Cc2ccccc2C1", "Potency": "23.9 µM (active)"}
{"compound": "Brc1ccccc1-c1ccccc1", "Potency": "36.8 µM (active)"}
{"compound": "CC(C)CCOCCC(C)C", "Potency": "inactive"}
{"compound": "CC(NCCC(c1ccccc1)c1ccccc1)c1ccccc1", "note": "(stereo not given)", "Potency": "inactive"}
{"compound": "CO[Si](CCC1CCC2OC2C1)(OC)OC", "note": "(stereo not given)", "Potency": "inactive"}
{"compound": "CCCCCCCC(OC)OC", "Potency": "inactive"}
{"compound": "Cn1cccc1", "Potency": "inactive"}
{"compound": "CC(C)c1cccc(C(C)C)c1N1C(=O)c2ccc(O)cc2C1=O", "Potency": "inactive"}
{"compound": "CCCCCCCCCCCCCCCC", "Potency": "inactive"}
{"compound": "CCOC(/C=C(\\C)CCC=C(C)C)OCC", "Potency": "inactive"}
{"compound": "CCCOc1sc(C(=O)N2CCC(c3cc(CN)ccc3F)CC2)c(C)c1Br", "Potency": "28.3 µM (active)"}
{"compound": "NC1(c2ccc(-c3nc4ccn5c(=O)[nH]nc5c4cc3-c3ccccc3)cc2)CCC1", "Potency": "2.13 µM (active)"}
{"compound": "ClC/C=C\\CCl", "Potency": "inactive"}
{"compound": "C=CC/C=C/C/C=C/C/C=C/C", "Potency": "inactive"}
{"compound": "O=C(O)c1cccc(Cl)n1", "Potency": "inactive"}
{"compound": "O=Nc1ccc(NO)cc1", "Potency": "inactive"}
{"compound": "CCCCCCCC/C=C\\CCCCCCCC(=O)N(C)CC(=O)O", "Potency": "49 µM (active)"}
{"compound": "C=C/C=C/C=C/CCCCC", "activity change, negative = cytotoxicity": "-12% [at 15.8 µM]"}
{"compound": "CCCC(=O)OCC(COC(=O)CCC)OC(=O)CCC", "Potency": "inactive"}
{"compound": "O=C1NC2CCCCN2C12CCN(CCCN1c3ccccc3CCc3ccc(Cl)cc31)CC2", "note": "(stereo not given)", "Potency": "inactive"}
{"compound": "O=C1OC(=O)c2ccc3c4c(ccc1c24)C(=O)OC3=O", "Potency": "inactive"}
{"compound": "CCC1(c2cnc[nH]2)Cc2ccccc2C1", "Potency": "inactive"}
{"compound": "CN(Cc1cc(Br)cc(Br)c1N)C1CCCCC1", "Potency": "inactive"}
{"compound": "CN1[C@@H]2CC[C@H]1CC(OC(=O)C(CO)c1ccccc1)C2", "note": "(stereo not given in full)", "Potency": "inactive"}
{"compound": "CCCC(C)CCC(C)=O", "note": "(stereo not given)", "Potency": "inactive"}
{"compound": "CC(C)(C)c1n[nH]c(=O)n(N)c1=O", "Potency": "inactive"}
{"compound": "O=S(O)O", "activity change, negative = cytotoxicity": "0.552% [at 15.8 µM]"}
{"compound": "CCc1c(C(=O)O)c(=O)cnn1-c1ccc(Cl)cc1", "Potency": "inactive"}
{"compound": "CCCCN(C)C", "Potency": "inactive"}
{"compound": "Cc1c(C)n(Cc2ccccc2)c2ccc(C(=O)OCCN(C)C)cc12", "Potency": "inactive"}
{"compound": "OCCCS", "Potency": "inactive"}
{"compound": "O=C1NCN(c2ccccc2)C12CCN(CCCC(c1ccc(F)cc1)c1ccc(F)cc1)CC2", "Potency": "10.7 µM (active)"}
{"compound": "CC(=O)Nc1ccc(O)cc1", "Potency": "inactive"}
{"compound": "O=c1cccc[nH]1", "Potency": "inactive"}
